Compound activity from PubChem.
Most compounds without a hit are left out; they make up all but 5.3% or so of the library.
JMJD2A Tudor = qHTS Assay for Inhibitors of JMJD2A-Tudor Domain. Lysine-specific demethylase 4A (Homo sapiens), O75164. AlphaScreen JMJD2A-Tudor / H3K4me3 peptide binding. Potency, µM (highest dose often 114 µM), usual class: inhibitors. 4.4% of 390,000 active; also: nearly all actives have a fitted effect of over 50% in size
HP1b chromo inh = HTS for Inhibitors of HP1-beta Chromodomain Interactions with Methylated Histone Tails. AlphaScreen HP1-beta / biotin-H3K9me3 peptide binding. 0.56% of 390,000 active. AID 540317, 2011. Potency, µM (titrated, usually from 114 µM), most hits filed as inhibitors; also: nearly all actives have a fitted effect of over 70% in size
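Compound inhibition of the preformed complex between 50 nM HP1-beta and 50 nM biotinylated H3K9me3 peptide was read by AlphaScreen. Buffer was PBS pH 7.4 with 0.01% Tween-20. Incubations ran 30 min at room temperature, with 10 ug/mL donor/acceptor beads.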
Six1-Eya2 blk = qHTS Assay for Inhibitors of the Six1/Eya2 Interaction; Homeobox protein SIX1 (Homo sapiens) + Protein phosphatase EYA2 (Homo sapiens), …; AlphaScreen GST-Six1/His-Eya2 binding, biochemical; active compounds read low; activity change, % (concentration not given with the values); 0.56% of 360,000 active; in the data active = activity change below about -65%; inconclusive = mostly about -30% to -63%
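AlphaScreen luminescence read after one hour at 37 °C in darkness. Pin-transferred compounds met GST-Six1 and His-Eya2 protein (5X stock 250 nM/500 nM) plus glutathione donor and Ni-chelate acceptor beads (5X, 50 ug/mL).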
CtBP-E1A inh = qHTS Assay for Inhibitors of the CtBP/E1A Interaction; CtBP / adenovirus E1A interaction (AlphaScreen); AID 651724, 2012; 0.49% of 340,000 active; activity change, % (test concentration not listed); AlphaScreen GST-E1A/His-CtBP binding, 1536-well; active compounds read low; in the data active = activity change below about -65%; inconclusive = mostly about -30% to -63%
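Steps: dispense buffer (Tris pH 8.0, NaCl 300 mM, TCEP 1 mM, BSA, Tween 20); add 5X protein mix (GST-E1A, His-CtBP, 125 nM each); pin 23 nL compound; 2 h at 37 °C, dark; add 5X beads (50 ug/mL); 1 h; read.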
BAZ2B block = qHTS Assay for Inhibitors of BAZ2B. Bromodomain adjacent to zinc finger domain protein 2B (Homo sapiens), Q9UIF8. AlphaScreen BAZ2B-H3K14Ac peptide displacement. Potency, µM (doses to about 114 µM), most hits filed as inhibitors. 4.4% of 360,000 active; also: nearly all actives have a fitted effect of over 60% in size
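In this displacement format the biotinylated H3(5-23) peptide acetylated at Lys14 serves as ligand at 50 nM, with BAZ2B at 50 nM in PBS pH 7.4 containing 0.01% Tween-20. Donor and acceptor beads are 10 ug/mL final.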
TDP1 inh = qHTS Assay for Inhibitors of Tyrosyl-DNA Phosphodiesterase (TDP1). Tyrosyl-DNA phosphodiesterase 1 (Homo sapiens), Q9NUW8. recombinant TDP1, AlphaScreen DNA substrate cleavage. Potency, µM (top dose mostly 130 µM), actives largely listed as inhibitors. 0.28% of 350,000 active. AID 485290, 2010; also: nearly all actives have a fitted effect of over 40% in size
Target sequence (Q9NUW8 whole entry, looked up): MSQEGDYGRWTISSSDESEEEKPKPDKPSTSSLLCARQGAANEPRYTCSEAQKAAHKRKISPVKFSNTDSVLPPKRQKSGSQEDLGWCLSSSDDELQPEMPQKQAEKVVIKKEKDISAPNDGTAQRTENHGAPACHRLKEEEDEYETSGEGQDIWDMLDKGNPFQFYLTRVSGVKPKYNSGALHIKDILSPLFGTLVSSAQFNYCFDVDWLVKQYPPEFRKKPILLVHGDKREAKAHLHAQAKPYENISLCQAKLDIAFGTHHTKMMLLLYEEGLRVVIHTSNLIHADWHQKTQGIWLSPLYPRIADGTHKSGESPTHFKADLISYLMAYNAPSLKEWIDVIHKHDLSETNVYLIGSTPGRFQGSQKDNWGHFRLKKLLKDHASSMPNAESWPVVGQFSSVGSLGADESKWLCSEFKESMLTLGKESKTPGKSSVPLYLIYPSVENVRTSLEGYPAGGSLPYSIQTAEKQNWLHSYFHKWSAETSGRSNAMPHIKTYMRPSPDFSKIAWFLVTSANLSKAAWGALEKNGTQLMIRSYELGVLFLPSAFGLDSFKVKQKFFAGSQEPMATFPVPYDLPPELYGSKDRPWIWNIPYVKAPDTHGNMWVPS
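AlphaScreen read-out: signal falls as enzyme removes the 3' tyrosine-FITC from a 5'-biotinylated DNA oligo (15 nM, 5 min, RT). Enzyme was E. coli-made recombinant Tdp1 at 1 nM, exposed to compound for 15 min beforehand; beads 10 ug/ml, 10 min.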
Hits are given with their value. Unless noted, calls follow the shape of the dose curve; as a rule, active = well fitted inhibition curve with a large enough effect; inconclusive = small, poorly fitted or top-dose-only effect; inactive = no such curve, though single readings can be large or run the other way.

`CN1CCN(c2ccc(/C=C3\C(=O)NC(=S)N(c4cccc(Br)c4)C3=O)o2)CC1` gave JMJD2A Tudor inconclusive, HP1b chromo inh inconclusive, Six1-Eya2 blk inactive, CtBP-E1A inh inactive, BAZ2B block 40µM and TDP1 inh inactive.
O=c1[nH]c(=O)n(Cc2ccc(F)cc2)c(O)c1C=NCc1cccnc1 was read as JMJD2A Tudor inactive, HP1b chromo inh inactive, Six1-Eya2 blk inactive, CtBP-E1A inh inactive, BAZ2B block inactive and TDP1 inh inactive.
Screening CCCCC[C@@H](/C=C/C=C\CCCCCCCCCC(=O)O)OO returned TDP1 inh inactive.
Screening CC(C)(C)c1ccc(O)c(N=Cc2c(O)ccc3ccccc23)c1 returned JMJD2A Tudor inconclusive, HP1b chromo inh inactive, Six1-Eya2 blk inactive, CtBP-E1A inh inactive and BAZ2B block 39.8µM.
Screening CCCCCOC(=O)c1ccccc1C(=O)OCCCCC returned TDP1 inh inactive.
COc1ccc(N2C(=O)/C(=C/c3ccc(C)o3)C(=O)NC2=S)cc1 was read as JMJD2A Tudor 32µM, HP1b chromo inh inactive, Six1-Eya2 blk inactive, CtBP-E1A inh inactive and BAZ2B block 45µM.
`Clc1nc(Cl)nc(Cl)n1` gave TDP1 inh inactive.
For CC[C@H](CC[C@@H](C)C1CC[C@H]2[C@@H]3CC=C4C[C@@H](O)CC[C@]4(C)[C@H]3CC[C@]12C)C(C)C (stereo partly specified) the results were TDP1 inh inactive.
Screening S=P(c1ccccc1)(c1ccccc1)c1c[nH]c2ccccc12 returned JMJD2A Tudor inactive and TDP1 inh inactive.
Screening Cc1ccc(CN(C)CCc2ccccn2)cc1 returned JMJD2A Tudor 3.2µM, HP1b chromo inh inconclusive, Six1-Eya2 blk inactive, CtBP-E1A inh inactive, BAZ2B block inconclusive and TDP1 inh inactive.
`COc1ccc(/C=C2\C(=O)NC(=S)N(C)C2=O)cc1C` gave JMJD2A Tudor 4µM, HP1b chromo inh 8.9µM, Six1-Eya2 blk inconclusive, CtBP-E1A inh inactive and BAZ2B block inconclusive.
Screening Cc1ccc(/C=C2\C(=O)NC(=S)N(c3cccc(F)c3)C2=O)o1 returned JMJD2A Tudor 45µM, HP1b chromo inh inconclusive, Six1-Eya2 blk inactive, BAZ2B block 50µM and TDP1 inh inactive.
Screening C[C@@H]1CC[C@H]2[C@H](C)[C@H]3CC[C@@]4(O)[C@@H]5CC(=O)[C@H]6CC(=O)CC[C@]6(C)[C@H]5C[C@H]4[C@@H]3CN2C1 returned TDP1 inh inactive.
`CCc1nn2c(=O)c(C)c(N3CCNCC3)nc2s1` gave JMJD2A Tudor inactive.
`CCOc1ccc(N2C(=O)/C(=C/c3ccc(C)o3)C(=O)NC2=S)cc1` gave JMJD2A Tudor 25µM, HP1b chromo inh inconclusive, Six1-Eya2 blk inactive and BAZ2B block inconclusive.
`COc1ccc2[nH]c3c(c2c1)CCN1C(=O)C(CC(=O)NCc2cccc(C(F)(F)F)c2)C[C@H](C(=O)N2CCCCC2)[C@@]31C` (stereo partly specified) gave JMJD2A Tudor inconclusive, HP1b chromo inh inactive, Six1-Eya2 blk inactive, CtBP-E1A inh inactive and TDP1 inh inactive.
`CC/C(CC(c1ccccc1)c1c(O)c2ccccc2oc1=O)=N\NC(N)=S` (stereo unspecified) gave JMJD2A Tudor 3.16µM, HP1b chromo inh inconclusive, Six1-Eya2 blk inactive, CtBP-E1A inh inactive, BAZ2B block inactive and TDP1 inh inactive.
`O=Cc1ccc2c(c1)OCO2` gave TDP1 inh inactive.
`O=c1[nH]c2ccccc2n1C1CCN(CCCC(c2ccc(F)cc2)c2ccc(F)cc2)CC1` gave JMJD2A Tudor 40µM, HP1b chromo inh inconclusive, Six1-Eya2 blk inactive, CtBP-E1A inh inactive, BAZ2B block inconclusive and TDP1 inh inactive.
O=[N+]([O-])C(Br)Br was read as TDP1 inh inactive.
For CCn1c(O)c(/C=N/NC(=O)c2ccncc2)c(=O)n(CC)c1=S the results were JMJD2A Tudor inactive, HP1b chromo inh inactive, Six1-Eya2 blk inactive, BAZ2B block inactive and TDP1 inh inactive.
For O=C1OC(=O)C2C3CCC(O3)C12 (stereo unspecified) the results were BAZ2B block inactive and TDP1 inh inconclusive.
Screening COc1ccc(Cc2c(O)[nH]c(=S)[nH]c2=O)cc1 returned JMJD2A Tudor inconclusive, HP1b chromo inh inactive, Six1-Eya2 blk inactive, CtBP-E1A inh inactive, BAZ2B block inactive and TDP1 inh inactive.
Screening COc1ccc2c(c1OC)C(=O)OC2c1c(O)n(Cc2ccc(F)cc2)c(=O)[nH]c1=O (stereo unspecified) returned JMJD2A Tudor 79.4µM, HP1b chromo inh inactive, Six1-Eya2 blk inactive, CtBP-E1A inh inactive, BAZ2B block inconclusive and TDP1 inh inactive.
`CCN1CCN(c2ccc([N+](=O)[O-])cc2C=C2C(=O)NC(=O)NC2=O)CC1` gave JMJD2A Tudor inactive, HP1b chromo inh inconclusive, Six1-Eya2 blk inactive, CtBP-E1A inh inactive, BAZ2B block inactive and TDP1 inh inactive.
Screening Cc1cc(C=C2C(=O)NC(=S)NC2=O)c(C)n1C1CCCC1 returned JMJD2A Tudor inactive, HP1b chromo inh inactive, Six1-Eya2 blk inactive, CtBP-E1A inh inactive, BAZ2B block 79.4µM and TDP1 inh inactive.
Screening O=C(NC1CC2CCCC(C1)N2)c1ccccc1 (stereo unspecified) returned JMJD2A Tudor inactive, HP1b chromo inh inactive, Six1-Eya2 blk inactive, CtBP-E1A inh inactive, BAZ2B block inactive and TDP1 inh inactive.
O=C1NC(=O)C(=Cc2cccc(OCCOc3ccccc3)c2)C(=O)N1 was read as JMJD2A Tudor inconclusive, HP1b chromo inh inactive, Six1-Eya2 blk inactive, CtBP-E1A inh inactive and BAZ2B block inactive.
For CN(CCc1ccccn1)Cc1ccc(Cl)cc1 the results were JMJD2A Tudor 6.3µM, HP1b chromo inh inconclusive, Six1-Eya2 blk inactive, CtBP-E1A inh inactive, BAZ2B block 45µM and TDP1 inh inactive.
For CN(C)c1ccc2c(c1)N=C(c1ccco1)OP2(=S)N1CCOCC1 (stereo unspecified) the results were JMJD2A Tudor 79.4µM, HP1b chromo inh 11.2µM, Six1-Eya2 blk inactive, CtBP-E1A inh inactive, BAZ2B block inconclusive and TDP1 inh inactive.
Screening O=C1NC(=O)C(=Cc2ccc(-c3ccc(F)cc3O)o2)C(=O)N1 returned JMJD2A Tudor inconclusive, HP1b chromo inh inactive, Six1-Eya2 blk inactive, CtBP-E1A inh inactive and BAZ2B block 56µM.
